HT1080NT lethal: kills 2HG-producing HT-1080-NT fibrosarcoma cells. HT-1080-NT fibrosarcoma viability, CellTiter-Glo ATP luminescence, 48 h. Potency, µM (doses to about 46.1 µM), for the others: top-dose activity, negative = less viability, most hits filed as cytotoxic. actives 1.6% (n = 360,000). AID 686970;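 further: NT is the 2HG producing partner of a matched IDH1 knockdown line; 0% = DMSO-treated cells and -100% = media-only wells without cells; nearly all actives have a fitted effect of over 55% in size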
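Viability by CellTiter-Glo luminescence after 48 h compound exposure at 37C of HT-1080-NT cells (750/well, RPMI, 5% FBS). % activity scaled between DMSO wells and medium-only wells, then curve-fitted and categorized by curve class.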
HepG2 tox: HepG2 cytotoxicity, counter-screen for TGF-b inhibitors; HepG2 CAGA-GFP viability, ATP luminescence, 18 h; actives 0.76% (n = 410,000); Potency, µM (highest dose often 46.1 µM), inactives show at the top dose activity change, negative = cytotoxicity, usual class: cytotoxic
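CellTiter-Glo luminescence gave cytotoxicity after 18 hours at 37 degrees C. The cells were HepG2 CAGA-GFP in 1% FBS DMEM, stimulated with 500 pg/mL TGF-beta after compound addition. %Activity was normalised to no-cell wells (complete cell-killing) and DMSO (no toxicity), and curves were fitted and classified.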
TGFb inhibitor: blocks TGF-b signaling | HepG2 CAGA-GFP TGF-b/SMAD3 reporter, GFP fluorescence, 18 h; TGF-beta stimulated, 500 pg/mL final | Potency, µM (top dose mostly 46.1 µM), without a hit: at the highest dose activity, negative = inhibition, actives largely listed as inhibitors | actives 1.2% (n = 410,000) | AID 588855; further: on the % scale 0 is the no-effect control and ±100 the full control effect; nearly all actives have a fitted effect of over 65% in size
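Cell-based qHTS in HEPG2 carrying a CAGA-GFP Smad reporter; compounds added before 500 pg/mL final TGF-beta, 18 h incubation at 37 degrees C, GFP fluorescence quantified per cell by imaging cytometry.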
HT1080 IDH1KD tx: kills HT-1080 cells with IDH1 knockdown; HT-1080 IDH1 knockdown viability, ATP luminescence, 48 h; Potency, µM (highest dose often 46.1 µM), without a hit: at the highest dose activity, negative = toxicity, hits mostly cytotoxic; actives 2% (n = 360,000);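 further: 0% = DMSO wells and -100% = cell-free medium wells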
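Assay cells: HT-1080 with IDH1 knockdown, 750 per well, RPMI/5% FBS. Exposure: 48 h at 37 °C following 2 h pre-incubation. Read: CellTiter-Glo luminescence; fitted concentration-response, curve class assigned.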
KB-V1 MDR tox: kills drug-selected multidrug resistant KB-V1 cells; actives 3.4% (n = 400,000); Potency, µM (top dose mostly 46.1 µM), most hits filed as cytotoxic; KB-V1 MDR cells viability, CellTiter-Glo, 72 h; further: on the % scale 0 is the no-effect control and ±100 the full control effect; nearly all actives have a fitted effect of over 60% in size
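Compound-treated KB-V1 multidrug-resistant cells, 72 h, 37 degrees C; viability by CellTiter-Glo. Fitted qHTS curves give the values.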
KB-3-1 cytotox: KB-3-1 parental cell cytotoxicity; actives 1.4% (n = 400,000); Potency, µM (series often up to 46.1 µM), most hits filed as cytotoxic; KB-3-1 viability, CellTiter-Glo ATP luminescence, 72 h; AID 1347075; further: on the % scale 0 is the no-effect control and ±100 the full control effect; nearly all actives have a fitted effect of over 60% in size
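KB-3-1 cells, DMEM (no phenol red) + 10% FBS; compound by pin transfer, 72 h, 37 °C. Readout: CellTiter-Glo luminescence after 10 min. Data normalized, curve-fitted.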
Active calls of the source: *. Hits are enriched below; roughly 6.6% of the tested compounds scored in any of these assays. The call rests on the fitted dose curve; in most records, active means well fitted curve in the direction sought with a large enough effect; inconclusive means small, poorly fitted or top-dose-only effect, or another doubt; inactive means no such curve, though single readings can be large; an effect the other way counts as inactive or inconclusive. Potency means the concentration at half of the fitted maximal effect.

For CCCC(=O)N(Cc1cc(=O)[nH]c2ccccc12)c1ccc(C)cc1C the results were HT1080NT lethal -0.5%, HepG2 tox -26.5%, TGFb inhibitor 12.1%, HT1080 IDH1KD tx 0.0%, KB-V1 MDR tox inactive and KB-3-1 cytotox inactive.
CCN(CC)c1ccc(/C=N/n2nnnc2N)c(O)c1 was read as HT1080NT lethal -0.6%, HepG2 tox -22.2%, TGFb inhibitor 27.5%, HT1080 IDH1KD tx -22.8%, KB-V1 MDR tox inconclusive and KB-3-1 cytotox 16.4µM*.
Screening Cc1cccc(C(c2sc3nc(-c4ccco4)nn3c2O)N2CCN(Cc3ccccc3)CC2)c1 (stereo not given) returned HepG2 tox -0.4% and TGFb inhibitor inconclusive.
`CCN(C(=O)c1cc2c(s1)-c1c(C)cccc1OC2)c1cc(C)ccc1C` gave HepG2 tox -28.5%, TGFb inhibitor 11.2µM*, KB-V1 MDR tox inactive and KB-3-1 cytotox inactive.
Oc1[nH]c2c(Cl)cc(Cl)cc2c1N=NC(=S)NCC1CCCO1 (stereo not given) was read as HT1080NT lethal -7.7%, HepG2 tox -4.2%, TGFb inhibitor inconclusive, HT1080 IDH1KD tx -14.9%, KB-V1 MDR tox inconclusive and KB-3-1 cytotox 5.8µM*.
CCc1cccc(CC)c1NC(=O)COC(=O)CC1c2ccccc2CCN1S(=O)(=O)c1ccc(F)cc1 (stereo not given) was read as HT1080NT lethal 0.3%, HepG2 tox -12.2%, TGFb inhibitor 8.4%, HT1080 IDH1KD tx 7.8%, KB-V1 MDR tox 18.4µM* and KB-3-1 cytotox inactive.
Screening COc1ccc(Cc2nnc(SCc3c(C)noc3C)n2C2CCCCC2)cc1OC returned HT1080NT lethal -2.7%, HepG2 tox -9.0%, TGFb inhibitor -0.6%, HT1080 IDH1KD tx -1.8%, KB-V1 MDR tox inconclusive and KB-3-1 cytotox inactive.
`CCN(C(=O)c1cc2c(s1)-c1ccccc1OC2)c1cc(Cl)ccc1OC` gave HepG2 tox -19.5%, TGFb inhibitor 8.91µM*, KB-V1 MDR tox inactive and KB-3-1 cytotox inactive.
`Fc1ccc(C(c2ccc(F)cc2)N2CCN(C/C=C/c3ccccc3)CC2)cc1` gave HT1080NT lethal inconclusive, HepG2 tox 6.31µM*, TGFb inhibitor inconclusive, HT1080 IDH1KD tx inconclusive, KB-V1 MDR tox inconclusive and KB-3-1 cytotox inconclusive.
CCOC(=O)c1sc2ccccc2c1S(=O)(=O)Nc1ccc(CC)cc1 was read as HepG2 tox -38.4%, TGFb inhibitor inconclusive, KB-V1 MDR tox inconclusive and KB-3-1 cytotox inconclusive.
Screening Cc1ccc2c(c1)c(C)c(C)n2CC(O)CN1CCCCC1C (stereo not given) returned HT1080NT lethal -25.3%, HepG2 tox -19.2%, TGFb inhibitor 0.3%, HT1080 IDH1KD tx -19.5%, KB-V1 MDR tox inconclusive and KB-3-1 cytotox inactive.
For CCOC(=O)C1=C(N)Oc2cc(C)oc(=O)c2C1c1cccnc1 (stereo not given) the results were HT1080NT lethal 3.8%, HepG2 tox -2.0%, TGFb inhibitor 3.7%, HT1080 IDH1KD tx inconclusive, KB-V1 MDR tox inactive and KB-3-1 cytotox inactive.
Screening CCN=C1S/C(=C\c2cc(OCC)c(O)cc2Br)C(=O)N1CC returned HT1080NT lethal 18.4µM*, HepG2 tox -47.9%, TGFb inhibitor 0.9%, HT1080 IDH1KD tx 20.6µM*, KB-V1 MDR tox inactive and KB-3-1 cytotox inconclusive.
For O=C(Nc1cccnc1)c1ccc(COc2ccccc2Cl)o1 the results were HT1080NT lethal inconclusive, HepG2 tox -39.3%, TGFb inhibitor -2.1%, HT1080 IDH1KD tx 20.6µM*, KB-V1 MDR tox inconclusive and KB-3-1 cytotox inconclusive.
For N#Cc1c(N)nc(Sc2ccc(Cl)cc2)c(C#N)c1-c1ccccc1Cl the results were HT1080NT lethal inconclusive, HepG2 tox -18.9%, TGFb inhibitor -20.9%, HT1080 IDH1KD tx inconclusive, KB-V1 MDR tox 23.1µM* and KB-3-1 cytotox 4.61µM*.
`COc1ccc(C2CC(c3c(O)cc(C)oc3=O)=NCCS2)c(OC)c1` (stereo not given) gave HT1080NT lethal 1.3µM*, HepG2 tox -26.1%, TGFb inhibitor inconclusive, HT1080 IDH1KD tx 1.3µM*, KB-V1 MDR tox 0.366µM* and KB-3-1 cytotox 0.291µM*.
COC(=O)c1sccc1S(=O)(=O)N(CC(=O)NCc1ccc(F)cc1)c1ccc(Cl)cc1 was read as HepG2 tox -4.1%, TGFb inhibitor inconclusive, KB-V1 MDR tox inactive and KB-3-1 cytotox inactive.
Screening CN(C)S(=O)(=O)c1ccc(NC(=O)c2cc(F)c(F)cc2Cl)cc1 returned HT1080NT lethal 2.1%, HepG2 tox -44.2%, TGFb inhibitor -5.5%, HT1080 IDH1KD tx -4.9%, KB-V1 MDR tox 23.1µM* and KB-3-1 cytotox inactive.
For Cc1ccc(Cl)cc1NC(=O)C(=O)NCC(c1cccnc1)N1CCc2ccccc21 (stereo not given) the results were HepG2 tox -19.7%, TGFb inhibitor inconclusive, KB-V1 MDR tox inconclusive and KB-3-1 cytotox inactive.
Screening COc1ccccc1CNc1ncnc2onc(-c3ccc(F)cc3)c12 returned HepG2 tox -8.2%, TGFb inhibitor 7.3%, KB-V1 MDR tox inactive and KB-3-1 cytotox inactive.
CC[N+]1(C)CCC(O)(c2ccc(OC)cc2)C(C(=O)c2ccc(OC)cc2)C1 (stereo not given) was read as HT1080NT lethal inconclusive, HepG2 tox -101.2%, TGFb inhibitor inconclusive, HT1080 IDH1KD tx 4.61µM*, KB-V1 MDR tox inconclusive and KB-3-1 cytotox inconclusive.
For CCOc1ccc(N(CC(=O)Nc2ccccc2CC)S(=O)(=O)c2c(C)noc2C)cc1 the results were HepG2 tox -21.3% and TGFb inhibitor -14.9%.
`CC(C)[C@@H]1Cc2[nH]c(=O)[nH]c(=O)c2[C@H](C)O1` gave HT1080NT lethal 16.5%, HT1080 IDH1KD tx 13.5%, KB-V1 MDR tox 18.4µM* and KB-3-1 cytotox inconclusive.
For CN(C)c1ccc(C=C2C(=O)c3ccccc3C2=O)cc1 the results were HepG2 tox -12.2%, TGFb inhibitor -2.0%, KB-V1 MDR tox inactive and KB-3-1 cytotox inconclusive.
CC1=Nc2ccccc2/C1=C/c1nc(-c2ccc(C)s2)oc1O was read as HT1080NT lethal 1.9%, HepG2 tox -36.0%, TGFb inhibitor -26.2%, HT1080 IDH1KD tx -1.4%, KB-V1 MDR tox inconclusive and KB-3-1 cytotox inactive.

Compound activity as filed in PubChem BioAssay.
